# From PubChem BioAssay
# Shown are actives, neighbours in structure and some others; about 3.3% of the full set was active somewhere.
# WRN helicase inh: qHTS for Inhibitors of WRN Helicase. Bifunctional 3'-5' exonuclease/ATP-dependent helicase WRN (Homo sapiens), Q14191. WRN helicase unwinding, fluorescent forked duplex, kinetic. Potency, µM (series often up to 114 µM), inactives show at the highest dose activity change, negative = inhibition, actives largely listed as inhibitors. actives 0.46% (n = 360,000); also: potency is read from the fitted curve at half-maximal effect; nearly all actives have a fitted effect of over 55% in size
#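 Fluorescence dequenching readout, ex 525 nm/em 598 nm, kinetic mode: forked duplex DNA (100 nM final) with adjacent fluorophore and quencher unwound by WRN (20 nM final) with 2 mM ATP. Compound preincubation 15 min, room temperature.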
# PLK1 PBD inh: qHTS for Inhibitors of PLK1-PDB (polo-like kinase 1 - polo-box domain): Primary Screen; Plk1 PBD binding of FITC phosphopeptide, fluorescence polarization; actives 2.8% (n = 360,000); Potency, µM, inactives show max response, negative = inhibition, hits mostly inhibitors; AID 720504, 2013; also: potency is read from the fitted curve at half-maximal effect; series mostly up to about 57 µM; nearly all actives have a fitted effect of over 65% in size
# PI5P4K alpha inh: qHTS for Inhibitors of phosphatidylinositol 5-phosphate 4-kinase (PI5P4K); AID 652105, 2013; actives 1.2% (n = 330,000); Phosphatidylinositol 5-phosphate 4-kinase type-2 alpha (Homo sapiens), P48426; max response, %; PI5P4Kalpha enzyme, ADP-Glo luminescence, 60 min; active compounds read low; active = max response of -50% or lower; inconclusive = between -30% and -50%; inactive = -30% or higher; also: value at the top dose of about 77 µM
# Target sequence (P48426 whole entry, looked up): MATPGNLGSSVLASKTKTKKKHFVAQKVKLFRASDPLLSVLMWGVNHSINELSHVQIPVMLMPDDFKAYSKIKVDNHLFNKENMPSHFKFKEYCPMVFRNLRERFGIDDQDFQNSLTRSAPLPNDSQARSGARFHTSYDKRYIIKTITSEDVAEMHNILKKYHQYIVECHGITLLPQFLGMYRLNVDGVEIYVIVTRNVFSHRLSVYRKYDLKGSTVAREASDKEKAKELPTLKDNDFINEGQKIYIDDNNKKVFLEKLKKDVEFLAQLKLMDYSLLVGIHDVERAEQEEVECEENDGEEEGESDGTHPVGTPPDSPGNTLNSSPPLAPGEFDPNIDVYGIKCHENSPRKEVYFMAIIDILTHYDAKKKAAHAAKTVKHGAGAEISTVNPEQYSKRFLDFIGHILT
#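 Single end-point luminescence (ADP-Glo) quantified ADP from PI5P4Kalpha turnover; ATP 5 microM final, 1 h at RT, 0.1% CHAPS and 0.28 mM EGTA in HEPES pH 7.4.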
# USP1 inh: Inhibitors of USP1/UAF1: Primary Screen. recombinant USP1/UAF1, Ub-Rhodamine cleavage fluorescence. Potency, µM (highest dose often 57.1 µM), for the others: at the top dose activity change, negative = inhibition, most hits filed as inhibitors. actives 0.23% (n = 390,000); also: potency is read from the fitted curve at half-maximal effect; nearly all actives have a fitted effect of over 60% in size
#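 In this screen, compounds sit with the deubiquitinase complex (1nM) for 15 min at room temperature before Ub-Rho is added at 150nM final. Fluorescence rise is then followed for 6 reads every 60 seconds.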
# USP2a block: qHTS Assay for Inhibitors of Ubiquitin-specific Protease USP2a Using CHOP2 as the Reporter; Ubiquitin carboxyl-terminal hydrolase 2 (Homo sapiens), O75604; USP2 core, Ub-CHOP2 coupled fluorogenic reporter, 485/531; Potency, µM (series often up to 38.3 µM), without a hit: at the highest dose activity change, negative = inhibition, most hits filed as inhibitors; actives 0.01% (n = 330,000);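 also: potency is read from the fitted curve at half-maximal effect; plate controls were DMSO wells for no effect and full inhibition by NEM control for full effect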
#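 Deubiquitinase activity read as fluorescence (485/531 nm) after Ub-CHOP2 cleavage activates the enterokinase reporter on its substrate; USP2 core 10nM, Ub-CHOP2 and substrate 25nM each, 30min compound preincubation then 60min RT; data normalized to NEM, curves fitted.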
# Starred values were filed as active, the others as inactive; ? = inconclusive; . = not tested or not shown; [ ] = dose if it differs, or a comment. Unless noted, calls follow the shape of the dose curve; as a rule, active = well fitted curve in the direction sought with a large enough effect; inconclusive = small, poorly fitted or top-dose-only effect, or another doubt; inactive = no such curve, though single readings can be large; an effect the other way counts as inactive or inconclusive. Unless noted, % is scaled to controls: 0 for no effect and ±100 for the full control effect.
SMILES,WRN helicase inh,PLK1 PBD inh,PI5P4K alpha inh,USP1 inh,USP2a block
CCNC(=O)NC(=O)COC(=O)c1ccccc1SCC(=O)NC(=O)NCC,?,2.7µM*,-63*,-3%,0%
CCCCOC(=O)c1ccc(NC(=O)Cn2nnc3sc4c(c3c2=O)CCCC4)cc1,.,.,.,-22%,.
COC(=O)c1cccc(NC(=O)/C=C/c2ccc([N+](=O)[O-])cc2)c1,-2%,-8%,-9,-19%,4%
NC(=O)C1CCN(C(=S)c2ccc(-c3ccc(Br)cc3)o2)CC1,?,12µM*,?,?,0%
c1ccc(Cc2nnc3sc(C4COc5ccccc5O4)nn23)cc1 (centres undefined),7%,15µM*,.,-18%,-1%
Cc1cc(Cl)ccc1OCC(=O)Nc1c(Cl)ccc2nsnc12,.,.,.,-22%,.
COc1cc(/C=N\NC(=O)c2ccc(-c3ccccc3)cc2)ccc1OCC(N)=O,1%,0%,1,-13%,-2%
CCOC(=O)/C(C#N)=C1/CCCCCN1C,-16%,-2%,-7,-16%,1%
O=C(CCN1C(=O)/C(=C\C=C\c2ccccc2)SC1=S)Nc1ccccc1C(=O)O,?,30µM*,?,-25%,4%
Nn1c(=S)[nH]c2sc3c(c2c1=O)CCCC3,-19%,?,-70*,-15%,.
CCOc1ccc(NC(=O)CC2C(=O)N(c3ccc(C)cc3)C(=O)N2C2CCCCC2)cc1 (centres undefined),.,.,.,1%,.
CN(C)CCNC(=O)C(c1ccccc1)c1ccccc1,3%,5%,3,-20%,1%
CN1CCc2c(sc(NC(=O)c3cc4cc([N+](=O)[O-])ccc4s3)c2C(N)=O)C1,.,.,.,.,2%
COc1ccc(-n2c(NC(=O)c3ccc(Br)o3)c(C#N)c3nc4ccccc4nc32)cc1,.,.,.,.,0%
O=C1NN(c2cccc(Br)c2)C(=O)/C1=C\c1ccc(O)cc1,?,24µM*,-51*,?,-4%
CC(C)c1ccc(NC(=O)CCNS(=O)(=O)c2ccc3c(c2)oc(=O)n3C)cc1,.,.,.,-15%,.
N#Cc1ccc(C(=O)Nc2ccc(Cl)c(-c3nc4cc(Cl)ccc4o3)c2)c(F)c1,.,.,.,-1%,.
CCOc1ccccc1NC(=O)C1CCN(S(=O)(=O)c2c(C)noc2/C=C/c2ccc(C)cc2)CC1,.,.,.,-17%,.
C#CCOCCOCCOCCNc1nc(N2CCN(C(=O)CCCCCCCCCCNC(=O)[C@H](CCCCN)n3cc(CCCC(=O)O)nn3)CC2)nc(N2CCN(C(=O)CCCCCCCCCCNC(=O)[C@H](CCCN=C(N)N)n3cc(C[C@@H](C)CC)nn3)CC2)n1,?,-9%,?,-26%,?
Cc1nc(NC(=O)C2CCCC2)sc1Cc1ccc2c(c1)OCO2,-10%,-2%,1,-10%,-1%
CCC(=O)Nc1cc(-c2nc3ccccc3s2)c(Cl)cc1Cl,.,.,.,-23%,.
Cn1cnc(C(=O)N2CCc3ccccc3C2)c1C(=O)N1CCc2ccccc2C1,-2%,21µM*,-14,-29%,4%
N#CCSc1nnc(N)s1,-4%,-2%,-7,-1%,-6%
COC(=O)[C@H](CC(C)C)NC(=O)c1cc2c(cn1)[nH]c1ccccc12,-5%,3.8µM*,?,-25%,-5%
CCc1sc(Nc2ccc(C)cc2Br)nc1-c1cc2cccc(OC)c2oc1=O,.,.,.,-21%,.
SMILES,WRN helicase inh,PLK1 PBD inh,PI5P4K alpha inh,USP1 inh,USP2a block
CCCCOc1ccc(-c2c(C(=O)Nc3ccccc3)c(C)[nH]c(=S)c2C#N)cc1,-15%,-30%,-53*,-13%,-1%
COc1cccc(CNC(=O)Cn2c(C)c3cnn(-c4ccccc4)c(=O)c3c2C)c1,.,.,.,-11%,.
O=C(O)CC1COc2ccccc2N1S(=O)(=O)c1ccc(Br)cc1 (centres undefined),3%,3%,-2,-18%,-2%
CC(C)(C)C1CCc2c(sc(NC(=O)c3cc4ccccc4c(=O)o3)c2C(N)=O)C1 (centres undefined),.,.,.,-11%,.
CC(CCC(=O)Nc1nncs1)C(=O)O (centres undefined),-3%,0%,7,-16%,3%
Cc1ccc(/C=C/C(=O)Nc2ccc(N(C)C)cc2)o1,-7%,2%,-15,-7%,1%
CCCOc1ccc(OC(=O)c2cn(-c3ccc(OC)cc3)c(=O)c3ccccc23)cc1,.,.,.,-37%,.
COc1ccc2c(c1)Cc1sc(NC(=O)c3cccc(C)c3)nc1-2,.,.,.,35µM*,.
COc1ccc(NC(=O)CSc2nc(-c3ccco3)nc3cc(=O)[nH]n23)cc1,.,.,.,-25%,.
Oc1cccc(/C=N/N(Cc2ccccc2)c2ccccc2)c1,-18%,-1%,10,-12%,-16%
O=C(CCS(=O)(=O)c1ccc(F)cc1)Nc1nc(-c2ccncc2)cs1,-5%,12µM*,-3,-22%,-1%
O=C1C(Nc2ccccc2)=C(N2CCCCC2)C(=O)c2ccccc21,-18%,?,10,25µM*,1%
CCOC(=O)NNc1ccc2nonc2c1[N+](=O)[O-],50µM*,8.4µM*,-65*,25µM*,-3%
CCOC(=O)CSc1nc(-c2ccccc2)ns1,-26%,3.4µM*,?,-4%,4%
CCc1nc2ccc(C(=O)N3CCN(c4cccc(C)c4C)CC3)cc2nc1CC,-6%,27µM*,12,?,-9%
COc1ccc(-c2onc3ccc(Br)cc23)cc1,-36%[57.1 µM],?,2,-11%,14%
O=c1[nH]c(/C=C/c2cccnc2)c([N+](=O)[O-])c(=O)[nH]1,-3%[57.1 µM],-5%,-65*,-12%,2%
CCNC(=O)c1nn(-c2ccccc2C)nc1CO,.,.,.,-10%,.
S=P(c1ccc(N2CCOCC2)cc1N1CCOCC1)(N1CCOCC1)N1CCOCC1,-14%,21µM*,-28,-25%,-2%
Cc1cc(C)c2nc(SCC(=O)Nc3ccccc3N3CCOCC3)c(C#N)cc2c1,-3%,30µM*,-3,-10%,.
CCCC(=O)Nc1ccc(NC(=O)CCc2ccccc2)cn1,4%,3µM*,?,-13%,3%
O=C(N/N=C/c1ccc(F)cc1)c1cc(-c2ccco2)nc2ccccc12,40µM*,?,-111*,-40%,?
CC(C)NC(=O)CSc1cn(CC(=O)N2CCCCCC2)c2ccccc12,.,.,.,-27%,.
